# RGS4 inh = human RGS4 inhibition; P49798; Transcreener GDP fluorescence polarization, RGS4-accelerated GTP hydrolysis; Potency, µM (titrated, usually from 114 µM), without a hit: top-dose activity change, negative = inhibition, actives largely listed as inhibitors; 390,000 compounds, 0.039% hits; AID 504845; note: potency is the fitted concentration of half-maximal effect; % is set by controls: 0 for no effect and ±100 for the full control effect; nearly all actives have a fitted effect of over 75% in size
# Target sequence (P49798 whole entry, looked up): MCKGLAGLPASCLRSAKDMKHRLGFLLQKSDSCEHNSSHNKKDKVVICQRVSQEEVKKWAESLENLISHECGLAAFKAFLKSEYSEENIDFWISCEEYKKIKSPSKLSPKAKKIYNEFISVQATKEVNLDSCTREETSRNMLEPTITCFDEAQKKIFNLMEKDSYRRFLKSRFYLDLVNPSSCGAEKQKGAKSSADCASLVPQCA
#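 MLSMR compounds (23 nl, pin-transferred) preincubated 10 min at room temperature with a 500nM (2x) first reagent, then RGS4 at 900nM (2x) plus Transcreener GDP mix added; fluorescence polarization (620/688 nm) read before and after 90 min at 30 °C.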
# LDHA block = blocks human lactate dehydrogenase A | AID 1347041 | P00338 | activity change, % (values are at about 110 or 230 µM) | 480,000 compounds, 0.15% hits | purified LDHA, NADH/diaphorase-resazurin fluorescence; active compounds read low; in the data active = activity change below about -30%; inconclusive = mostly about -25% to -30%;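 note: plate controls were DMSO wells for no effect and wells without enzyme for full effect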
#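 LDH5 2 nM; NADH 0.06 mM, pyruvate 0.2 mM; 200 mM Tris pH 7.4, EDTA, Tween-20; 5 min RT. Detection: diaphorase 0.133 mg/mL + resazurin 37 µM, fluorescence ex540/em590 at 0 and 20 min; normalized to enzyme-free and DMSO wells.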
# Anesthetic bind = candidate novel general anesthetic via apoferritin binding. AID 485281. Potency, µM (doses to about 77.5 µM), for inactives: top-dose activity change, negative = displacement, most hits filed as inhibitors. 350,000 compounds, 0.074% hits. P02791. apoferritin/1-aminoanthracene competitive binding, fluorescence; note: potency is the fitted concentration of half-maximal effect; % is set by controls: 0 for no effect and ±100 for the full control effect; nearly all actives have a fitted effect of over 20% in size
# Target sequence (P02791 2-175 limits assumed): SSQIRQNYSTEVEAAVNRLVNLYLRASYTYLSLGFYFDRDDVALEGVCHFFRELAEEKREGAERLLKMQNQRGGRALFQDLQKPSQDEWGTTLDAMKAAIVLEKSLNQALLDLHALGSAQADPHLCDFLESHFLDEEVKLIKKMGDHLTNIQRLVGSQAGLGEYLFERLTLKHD
#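 Read-out: endpoint 1-AMA fluorescence, excitation 380 nm and emission 535 nm, after compounds sit 10 min at room temperature with 10 uM horse-spleen apoferritin in 50% saturated 1-AMA/PBS. Values come from four-parameter Hill fits.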
# AT treatment = candidate therapy for ataxia-telangiectasia; F2112 A-T fibroblasts, KAP-1 phosphorylation AlphaLISA; neocarzinostatin DNA damage 30 min before lysis; Potency, µM (doses to about 57.5 µM), for inactives: top-dose activation, most hits filed as activators; 320,000 compounds, 0.19% hits; AID 485349; note: potency is the fitted concentration of half-maximal effect; % of control where 0% means no effect; nearly all actives have a fitted effect of over 45% in size
#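 ATM-like activity read as KAP-1 phosphorylation via AlphaLISA donor/acceptor antibody pairs after lysis and 6 hr at 25C. Cells were ATM-null patient fibroblasts (F2112, hTERT), dosed 60 min, then exposed to the DSB inducer NCS for 30 min.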
# Numbers without * were called inactive; ? = inconclusive; . = no result shown; ! = not active in a repeat; [ ] = remark or other dose. Sampled rows, rich in hits. Any-hit rate of the full collection: about 0.35%. Unless noted, calls come from the whole dose curve; as a rule, active = well fitted curve in the direction sought with a large enough effect; inconclusive = small, poorly fitted or top-dose-only effect, or another doubt; inactive = no such curve, though single readings can be large; an effect the other way counts as inactive or inconclusive.
SMILES,RGS4 inh,LDHA block,Anesthetic bind,AT treatment
CCCOc1ccc(NC(=O)C(C)Oc2cc(C)cc(C)c2)c2cccnc12 (stereo not drawn),.,36.9,.,.
Cc1cc(C(=O)CN2CCN(Cc3ccc4c(c3)CCO4)CC2)c(C)n1C1CCS(=O)(=O)C1 (stereo not drawn),.,8.4,.,.
O=C(CNC(c1ccccc1)c1ccccc1)Nc1c(F)cccc1F,4.0%,1.9,-5.9%,-2.9%
CN1CCN(c2oc(-c3ccc(C(C)(C)C)cc3)nc2C#N)CC1,.,4.9,.,.
C1=CC2CC1CC2CN1CCN(Cc2ccccc2)CC1 (stereo not drawn),34.9%,-31.6*,-13.2%,1.2%
O=C(CC1C(=O)NCCN1Cc1ccc(F)cc1)NC1CCCCCCC1 (stereo not drawn),11.6%,1.4,15.8µM*,-10.7%
CC(C)(C)c1n[nH]c(=S)n(/N=C/c2cccs2)c1=O,-14.3%,-8.0,-0.5%,0.0%
CC(=O)N1N=C(c2ccc(Cl)cc2)CC1c1ccco1 (stereo not drawn),19.3%,-4.5,-4.7%,-5.4%
COc1cc(OC)cc(C(=O)/C(=C/c2ccccn2)c2nc3ccccc3o2)c1,.,9.5,.,.
Cc1cc(SCC(=O)Nc2ccc(F)c(F)c2F)nc2ccccc12,.,-34.2*,.,.
CC1(c2ccccc2)NC(=O)N(NC(=O)c2n[nH]c(=O)c3ccccc23)C1=O (stereo not drawn),.,-3.6,.,.
O=C1ON=C(c2ccccc2)/C1=C/c1ccc(O)c(O)c1,?,2.0,-5.9%,-15.9%
Cc1ccc(-c2cc(C(=O)O)c3cccc(Cl)c3n2)s1,.,12.7,.,.
CC(C)(c1ccccc1)c1ccc(OCCCNCCO)cc1,-15.0%[11.4 µM],-12.3,11.2µM*,-6.7%
O=c1[nH]c(=O)n(Cc2ccco2)c2nccc(-c3ccc4c(c3)OCO4)c12,.,0.3,.,.
Cc1cc(C(C)(C)C)ccc1OCCN(C)C,10.7%,-31.2*,-6.7%,-1.2%
Cc1c(N)cccc1-c1nc2cc(C(C)C)ccc2o1,.,-6.4,.,.
CC(C)N(C(=O)/C=C/c1cccc([N+](=O)[O-])c1)C(C)C,-44.2%,-0.6,?,-0.4%
S=c1[nH]nc(COc2ccccc2)n1/N=C/c1ccccc1Cl,?,0.1,-20.5%,5.01µM*
O=C(c1ccc(Cl)cc1Cl)C(Br)C(O)C(Cl)(Cl)Cl (stereo not drawn),.,-4.6,.,.
Fc1cccc(Cl)c1CNC(c1ccccc1)c1ccccc1,24.0%,3.4,1.2%,31.6µM*
CC(C)Oc1nc(-c2ccccc2Cl)nc2ccccc12,-18.7%,1.5,-11.7%,31.6µM*
C[n+]1c(/C=C/c2ccc3c(c2)OCO3)ccc2ccccc21,4.3%,-32.6*,-9.6%,-4.8%
Cc1cc(Oc2ccc(C(C)(C)C)cc2)nc(N2CCOCC2)n1,-11.0%,-0.6,-5.8%,.
CC(C)NCCCOc1ccc(C(C)(C)c2ccccc2)cc1,5.7%,-31.7*,?,-5.7%
SMILES,RGS4 inh,LDHA block,Anesthetic bind,AT treatment
O=C(c1ccccc1)C(CCC(CN1CCOCC1)C(=O)c1ccccc1)CN1CCOCC1 (stereo not drawn),-45.2%,0.5,-19.1%,35.5µM*
O=C(Nc1ccc(Cl)cc1Cl)c1csc(-c2cccnc2)n1,0.6%,-14.2,4.4%,39.8µM*
N[C@@H](Cc1c[nH]c2ccc(O)cc12)C(=O)O,23.8µM*!,1.2,-0.8%,-5.1%
C[N+](C)(C)c1ccc(/C=C2\C=Cc3ccccc32)cc1,.,-24.0,.,.
COc1ccc(C(NC(=O)CNc2ccccc2C(N)=O)C2CC2)cc1 (stereo not drawn),.,-2.6,.,.
Nn1c(SCC(=O)Nc2cccc(F)c2)nnc1C1CCCCC1,1.8%,-3.2,8.91µM*,3.1%
CCCCNC(=S)N(C)/N=C/c1ccc(N(CC)CC)cc1,.,5.9,.,.
COCCNC(C(=O)Nc1ccc([N+](=O)[O-])cc1Br)c1ccccc1 (stereo not drawn),26.2%,3.1,-16.8%,5.7%
OCCCNC(=S)NCCc1ccccc1,.,-3.5,.,.
Oc1cccc(NC(=S)N=Nc2c(O)[nH]c3ccccc23)c1,-7.4%,-5.1,?,1.26µM*
O=C(N/N=C/c1cc(Br)cc(Cl)c1O)c1ccc2c(c1)OCO2,?,-31.9*,.,.
COc1ccccc1CCN1CNc2c(c(=O)[nH]c(=O)n2-c2cccc(Cl)c2C)C1,.,3.8,.,.
CCn1c2ccccc2c2cc(/C=C3/C=Cc4ccccc43)ccc21,.,-54.7*,.,.
O=C1NC(=O)C(c2ccccc2[N+](=O)[O-])=C1Nc1ccc(O)c(Cl)c1,11.9µM*!,-1.0,?,5.1%
CC1(COS(N)(=O)=O)CCCCC1,-1.7%,-6.5,5.62µM*,25.3%
Cc1c(-c2cccs2)nc2ccccc2c1-c1ccccc1,.,-0.6,.,.
N#C/C(=C/c1cccc2c1OCCCO2)c1nc2ccccc2[nH]1,.,15.4,.,.
CCCOc1ccc2ccccc2c1/C=C(/C#N)c1nc2ccccc2[nH]1,.,13.4,.,.
COc1cc(C(=O)C(C#N)C(=O)CC(C)(C)C)cc(Cl)c1OC (stereo not drawn),.,0.3,.,.
Cc1cc(C)c(S(=O)(=O)N2CCN(c3ccc(N4CCCCC4)nn3)CC2)cc1C,.,2.5,.,.
C=C1CCN(C(C)C(=O)OCc2ccc(C)cc2)S(=O)(=O)c2ccccc21 (stereo not drawn),-9.8%,.,-2.9%,.
COc1ccccc1CNS(=O)(=O)c1ccc2[nH]cc(C(=O)O)c(=O)c2c1,16.5%,-56.3*,-10.4%,-1.8%
Cc1nc(N2N=C(c3ccc(Cl)cc3)CC2c2ccco2)sc1C(=O)N(C)C (stereo not drawn),-18.6%,-1.4,57.1%,31.6µM*
CCn1c2ccccc2c2cc(CN3CCN(S(=O)(=O)CC)CC3)ccc21,.,.,-11.8%,-0.9%
CC(C)N(C(=O)CO/N=C/c1cccc([N+](=O)[O-])c1)C(C)C,-4.5%,0.5,44.7µM*,2.9%
SMILES,RGS4 inh,LDHA block,Anesthetic bind,AT treatment
N#Cc1cn2ncnc2nc1N,.,-30.6*,.,.
CSc1cccc(NC(=S)NCCSc2ccc(Cl)cc2)c1,.,-2.5,.,.
CC(=O)Nc1ccc(C2CC(c3ccc(Cl)cc3)=NN2c2ccccc2)cc1 (stereo not drawn),1.4%,-2.0,54.3%,25.1µM*
C=CCOc1cccc2[nH]c(C(=O)O)cc12,.,10.1,.,.
Cc1cc(C)c2[nH]c(C)c(CN3CCC(C)CC3)c(=O)c2c1,.,10.4,.,.
COc1ccc2nc(C(=O)Nc3ccccc3OC)ccc2c1,.,11.8,.,.
O=C(c1ccc(F)cc1)C(CN1CCOCC1)c1ccccc1 (stereo not drawn),-40.0%,-0.1,?,39.8µM*
Cc1cc(C)c2nc(SCC(=O)Nc3sccc3C(N)=O)cc(C)c2c1,.,2.7,.,.
CCCn1c(=O)[nH]c(=O)c2c1nc(CCc1ccccc1)c(=O)n2CCOC,.,8.8,.,.

# Screening results deposited in PubChem BioAssay by National Center for Advancing Translational Sciences (NCATS).
